Reference: PubChem BioAssay AID743365 (National Center for Advancing Translational Sciences (NCATS), 2014)
Square brackets hold non-standard residues; d marks the D form. Peptide text beside a SMILES is read from it. Orn = NCCC[C@H](N)C(=O)O

Experiment: qHTS profiling of inhibitors of Plasmodium falciparum (DD2) proliferation (acoustic dispense)
Details: P. falciparum Dd2 in erythrocytes, SYBR Green DNA, 72 h; at 49.8 µM (top of the series) unless noted
`CSc1cccc(Nc2ncc3cc(-c4c(Cl)cccc4Cl)c(=O)n(C)c3n2)c1` gave a parasite growth, lower = inhibition of 3.85%. In the case of `CC(C=CC(=O)NO)=C[C@@H](C)C(=O)c1ccc(N(C)C)cc1`, the parasite growth, lower = inhibition is reported as -0.545%. Work on `Cn1cc(CNCC2CCN(c3ncc(C(=O)NO)cn3)CC2)c2ccccc21` yielded a parasite growth, lower = inhibition of 0.158%. Molecule `CC[C@]1(O)C[C@H]2CN(CCC3=c4ccccc4=N[C]3[C@@](C(=O)OC)(c3cc4c(cc3OC)N(C)[C@H]3[C@@](O)(C(N)=O)[C@H](O)[C@]5(CC)C=CCN6CC[C@]43[C@@H]65)C2)C1` has a parasite growth, lower = inhibition of 3.44%. For `Cn1c2ccccc2c2c3c(c4c5ccccc5n(CCC#N)c4c21)CNC3=O`, the parasite growth, lower = inhibition was 70.2%. `CS(=O)(=O)CCNCc1ccc(-c2ccc3ncnc(Nc4ccc(OCc5cccc(F)c5)c(Cl)c4)c3c2)o1` gave a parasite growth, lower = inhibition of 5.58%. `FC(F)c1nc2ccccc2n1-c1nc(N2CCOCC2)nc(N2CCOCC2)n1` showed a parasite growth, lower = inhibition of 0.937%. `CC[C@H]1CN2CCc3cc(OC)c(OC)cc3[C@H]2C[C@@H]1C[C@@H]1NCCc2cc(OC)c(OC)cc21` showed a parasite growth, lower = inhibition of 0.111%. Molecule `Cc1ccc([N+](=O)[O-])cc1S(=O)(=O)N(C)N=Cc1cnc2ccc(Br)cn12` has a parasite growth, lower = inhibition of 6.06%. Work on `COc1cc2c(Oc3ccc(NC(=O)C4(C(=O)Nc5ccc(F)cc5)CC4)cc3F)ccnc2cc1OCCCN1CCOCC1` yielded a parasite growth, lower = inhibition of 0.0003%. `Cn1c(=O)c(-c2c(Cl)cccc2Cl)cc2cnc(Nc3cccc(C(=O)O)c3)nc21` gave a parasite growth, lower = inhibition of -0.0499%. Molecule `COc1cc2nc(N3CCCN(C)CC3)nc(NC3CCN(Cc4ccccc4)CC3)c2cc1OC` has a parasite growth, lower = inhibition of -0.574%. For `COC(=O)[C@]12CCC(C)(C)C[C@@H]1[C@@H]1C(=O)C=C3[C@@]4(C)C=C(C#N)C(=O)C(C)(C)[C@@H]4CC[C@@]3(C)[C@]1(C)CC2`, the parasite growth, lower = inhibition was 23.1%. In the case of `CCC(=O)N1CCN(c2ccc(-n3c(=O)ccc4cnc5ccc(-c6cnc7ccccc7c6)cc5c43)cc2C(F)(F)F)CC1`, the parasite growth, lower = inhibition is reported as 3.68%. Work on `CC(C)C[C@@H]1NC(=O)[C@H](CCCN)NC(=O)[C@H](C(C)C)NC(=O)[C@@H]2CCCN2C(=O)[C@@H](Cc2ccccc2)NC(=O)[C@H](CC(C)C)NC(=O)[C@H](CCCN)NC(=O)[C@H](C(C)C)NC(=O)[C@@H]2CCCN2C(=O)[C@@H](Cc2ccccc2)NC1=O` (cyclo(V[Orn]L[dF]PV[Orn]L[dF]P)) yielded a parasite growth, lower = inhibition of 0.52%. `C[C@H](Cn1cnc2c(N)ncnc21)OCP(=O)(O)O` gave a parasite growth, lower = inhibition of 98%. With `CN(C)c1ccc(C(=C2C=CC(=[N+](C)C)C=C2)c2ccc(N(C)C)cc2)cc1` the parasite growth, lower = inhibition was 96.3%. `CC[C@@]1([C@@H]2O[C@@H]([C@H]3O[C@@](O)(CO)[C@H](C)C[C@H]3C)C[C@H]2C)CC[C@H]([C@]2(C)CC[C@]3(C[C@H](O)[C@@H](C)[C@@H]([C@@H](C)[C@@H](OC)[C@H](C)C(=O)O)O3)O2)O1` showed a parasite growth, lower = inhibition of -0.231% [at 23.2 µM]. With `CN[C@@H](C)C(=O)N[C@H]1CCCC[C@H]2CC[C@@H](C(=O)N[C@@H](c3ccccc3)c3cn(CCCCc4ccc(CCCCn5cc([C@@H](NC(=O)[C@@H]6CC[C@@H]7CCCC[C@H](NC(=O)[C@H](C)NC)C(=O)N76)c6ccccc6)nn5)cc4)nn3)N2C1=O` the parasite growth, lower = inhibition was 0.728%. With `C[C@@H](Oc1ccc2[nH]nc(C=Cc3cnn(CCO)c3)c2c1)c1c(Cl)cncc1Cl` the parasite growth, lower = inhibition was 1.14%. `CC(=O)Nc1nc(C)c(-c2ccc(Cl)c(S(=O)(=O)NCCO)c2)s1` showed a parasite growth, lower = inhibition of -0.252%. In the case of `CCCCN(CCCC)CCC(O)c1cc2c(Cl)cc(Cl)cc2c2cc(C(F)(F)F)ccc12` (stereo not drawn), the parasite growth, lower = inhibition is reported as -0.281% [at 23.2 µM]. Work on `CC1(C)N=C(N)N=C(N)N1c1ccc(Cl)cc1` yielded a parasite growth, lower = inhibition of 3.98%. With `CC(C)N=C(N)N=C(N)Nc1ccc(Cl)cc1` the parasite growth, lower = inhibition was -0.338%. In the case of `COc1ccc(-c2cc3c(C)nc(N)nc3n(C3CCC(OCCO)CC3)c2=O)cn1` (stereo not drawn), the parasite growth, lower = inhibition is reported as -0.346%. For `Cn1cc(C2=C(c3c4n(c5ccccc35)CCC(CN)C4)C(=O)NC2=O)c2ccccc21` (stereo not drawn), the parasite growth, lower = inhibition was 2.27%. `COC1=C2C[C@@H](C)C[C@H](OC)[C@@H](O)[C@@H](C)C=C(C)[C@H](OC(N)=O)[C@@H](OC)C=CC=C(C)C(=O)NC(=CC1=O)C2=O` gave a parasite growth, lower = inhibition of -0.39%. With `CN[C@@H]1C[C@H]2O[C@@](C)([C@H]1OC)n1c3ccccc3c3c4c(c5c6ccccc6n2c5c31)C(=O)N[C@H]4O` the parasite growth, lower = inhibition was 0.898%. Work on `COc1cc(NCc2ccc3nc(N)nc(N)c3c2C)cc(OC)c1OC` yielded a parasite growth, lower = inhibition of -1.45%. `CCCCCCOC(=O)C1(O)CC2OC1(C)n1c3ccccc3c3c4c(c5c6ccccc6n2c5c31)C(=O)NC4` (stereo not drawn) gave a parasite growth, lower = inhibition of 89.2% [at 1.88 µM]. In the case of `CN(C)c1ccc2nc3ccc(=[N+](C)C)cc-3sc2c1`, the parasite growth, lower = inhibition is reported as 11.8%. Molecule `C[C@H]1Cc2c([nH]c3cc(Cl)c(F)cc23)[C@@]2(N1)C(=O)Nc1ccc(Cl)cc12` has a parasite growth, lower = inhibition of -0.794%. With `C=CCn1c(=O)c2cnc(Nc3ccc(N4CCN(C)CC4)cc3)nc2n1-c1cccc(C(C)(C)O)n1` the parasite growth, lower = inhibition was -0.0983%.
